Data published in PubChem BioAssay (NCATS).
Values joined by “and” are separate entries in the source; they are usually repeats but may differ in a detail not shown here. Equal entries are not always repeated. Inconclusive results are not listed. A call without a number means that no potency is given here. Active and inactive are the calls of the source. Unless noted, calls come from the whole dose curve; as a rule, active = well fitted curve in the direction sought with a large enough effect; inconclusive = small, poorly fitted or top-dose-only effect, or another doubt; inactive = no such curve, though single readings can be large; an effect the other way counts as inactive or inconclusive. Where a SMILES comes first, the peptide text is derived from it. Bridges are numbered along the chain shown (N, C = ends). [ ]: non-standard residue; d: D form. The star is where a group is joined. Dab(CH2SO3H) = N[C@@H](CCNCS(=O)(=O)O)C(=O)O; X3 = CC[C@@H](C)CCCCC(=O)*; Dab = NCC[C@H](N)C(=O)O

Columns and labels:
[1] = qHTS assay for small molecule agonists of retinoid X receptor alpha signaling (AID 588544); conditions: HEK293T RXRa-UAS-bla, beta-lactamase reporter, 18 h; 530 nm emission
[2] = molecular target: Thyroid hormone receptor beta (Homo sapiens) (UniProt P10828); test: qHTS assay for small molecule agonists of thyroid hormone receptor beta signaling (AID 588545; calls by dose curve); conditions: TR-UAS-bla GripTite HEK 293, beta-lactamase ratio, agonist mode, 18 h, percent of T3 response, DMSO as zero; series mostly up to 76.7 µM
Outline: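 Beta-lactamase reporter activity under TR response element control is measured in HEK 293 cells after 18 hrs compound exposure. Signal is ratiometric CCF4 fluorescence, 460/530 nm.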

[3] = qHTS assay for small molecule antagonists of retinoid X receptor alpha signaling (AID 588546; active = well fitted inhibition curve with a large enough effect in the signal ratio, with a control signal flat, not every such curve was filed as active; the % refers to the signal ratio;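 note: cells stimulated with 9-cis-retinoic acid as agonist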); conditions: HEK293T RXRa-UAS-bla, beta-lactamase ratio, antagonist mode; measured here: W530 green channel, cytotoxicity proxy
Outline: (§1)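 Beta-lactamase reporter inhibition, read as CCF4 fluorescence ratio (ex 405, em 460/530 nm) after 2 h at RT. HEK293T UAS-bla cells, 2500/well, were stimulated with 9-cis-RA at 500 or 100 nM final alongside test compound for 18 h at 37 C.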

[4] = molecular target: Retinoic acid receptor RXR-alpha (Homo sapiens) (UniProt P19793); test: as above; conditions: HEK293T RXRa-UAS-bla, beta-lactamase ratio, antagonist mode
Outline: as §1

[5] = molecular target: Thyroid hormone receptor beta (Homo sapiens) (UniProt P10828); test: qHTS assay for small molecule antagonists of thyroid hormone receptor beta signaling (AID 588547; active = well fitted inhibition curve with a large enough effect in the signal ratio, with a control signal flat, not every such curve was filed as active; the % refers to the signal ratio;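 note: cells stimulated with 0.4 nM T3 agonist during compound exposure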); conditions: TR-UAS-bla HEK293, beta-lactamase ratio, antagonist mode, 18 h
Outline: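 TR-UAS-bla GripTite HEK293 cells in 2% charcoal/dextran FBS medium were preincubated 4 h at 37 C, given compound (0.59 nM to 92 uM) plus 0.4 nM T3 (final) for 18 h, then CCF4 for 2 h at RT; Hill fit gave IC50.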

[6] = molecular target: Voltage-gated inwardly rectifying potassium channel KCNH2 (Homo sapiens) (UniProt Q12809); test: qHTS Assay for Small Molecule Inhibitors of the Human hERG Channel Activity (AID 588834); conditions: U2OS BacMam hERG, FluxOR thallium flux fluorescence; series mostly up to 46.1 µM;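 note: lower thallium flux fluorescence means stronger hERG block; nearly all actives have a fitted effect of over 50% in size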; note: potency is the fitted concentration of half-maximal effect
Outline: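 U2OS cells transduced with hERG via BacMam (MOI ~100), plated 2000/well, loaded with FluxOR thallium dye, compound ~10 min, then stimulation buffer; fluorescence decrease read kinetically; AC50 from Hill fits.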

[7] = S16 Schwann cell viability assay (CellTiter-Glo assay) (AID 624031); conditions: S16 rat Schwann cells viability, 24 h; series mostly up to 57.5 µM; note: nearly all actives have a fitted effect of over 70% in size; note: potency is the fitted concentration of half-maximal effect
Outline: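 Native S16 rat Schwann cells, 500-750 cells/well in DMEM with 10% FBS, dosed with compound after overnight culture and incubated 24h at 37 degree Celsius/5% CO2. Viability by CellTiter-Glo luminescence; % activity normalized to no-cell wells and DMSO-treated cells.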

[8] = molecular target: Vitamin D3 receptor (Homo sapiens) (UniProt P11473); test: qHTS assay for small molecule antagonists of vitamin D receptor signaling (AID 588541; calls by dose curve;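 note: receptor activated by calcitriol during compound treatment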); conditions: HEK293T VDR-UAS-bla, beta-lactamase ratio, antagonist mode; series mostly up to 76.7 µM
Outline: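 VDR-UAS-bla HEK293T cells (2000/well, 2% charcoal-stripped FBS) were treated with titrated compounds plus 1-alpha,25-dihydroxyvitamin D3 (50 nM or 3 nM final) for 16 h at 37 C. CCF4 beta-lactamase fluorescence was read; Hill fits gave IC50.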

[9] = molecular target: Vitamin D3 receptor (Homo sapiens) (UniProt P11473); test: qHTS assay for small molecule agonists of vitamin D receptor signaling (AID 588543; calls by dose curve); conditions: HEK293T VDR-UAS-bla, beta-lactamase ratio, 16 h; series mostly up to 76.8 µM
Outline: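 GeneBLAzer VDR-UAS-bla HEK293T cells in 2% charcoal-stripped FBS medium were dosed with compound titrations for 16 h at 37 °C; CCF4 β-lactamase readout (405 nm ex, 460/530 nm em). EC50 and efficacy from Hill fits, normalized to 50 nM calcitriol (100%) and DMSO (0%).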

[10] = molecular target: Luciferin 4-monooxygenase (Photinus pyralis) (UniProt P08659); test: Biochemical firefly luciferase enzyme assay for NPC (AID 624030);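 note: purified P. pyralis luciferase at 10 nM with luciferin and ATP substrate; nearly all actives have a fitted effect of over 70% in size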; conditions: purified P. pyralis luciferase, luminescence, 5 min; series mostly up to 58.6 µM
Outline: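 Counter-screen for direct inhibition of the luciferase enzyme by approved-drug library compounds, run at 10 nM enzyme in 50 mM Tris acetate (final). Luminescence was read within 5 min of enzyme-buffer addition and normalized to PTC124 versus DMSO (0%).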

Sequence of Vitamin D3 receptor (Homo sapiens) (P11473 whole entry, looked up): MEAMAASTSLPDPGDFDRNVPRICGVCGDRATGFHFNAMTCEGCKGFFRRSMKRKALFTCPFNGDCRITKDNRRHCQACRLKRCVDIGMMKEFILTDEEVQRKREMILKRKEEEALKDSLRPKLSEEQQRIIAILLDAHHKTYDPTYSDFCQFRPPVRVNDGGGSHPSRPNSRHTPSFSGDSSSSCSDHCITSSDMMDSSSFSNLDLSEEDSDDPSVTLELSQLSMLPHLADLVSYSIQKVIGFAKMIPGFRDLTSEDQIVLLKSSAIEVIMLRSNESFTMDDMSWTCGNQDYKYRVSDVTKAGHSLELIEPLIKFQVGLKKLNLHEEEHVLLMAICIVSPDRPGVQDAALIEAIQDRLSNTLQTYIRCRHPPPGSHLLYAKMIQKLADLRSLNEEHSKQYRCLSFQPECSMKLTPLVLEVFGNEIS
Sequence of Voltage-gated inwardly rectifying potassium channel KCNH2 (Homo sapiens) (Q12809 whole entry, looked up): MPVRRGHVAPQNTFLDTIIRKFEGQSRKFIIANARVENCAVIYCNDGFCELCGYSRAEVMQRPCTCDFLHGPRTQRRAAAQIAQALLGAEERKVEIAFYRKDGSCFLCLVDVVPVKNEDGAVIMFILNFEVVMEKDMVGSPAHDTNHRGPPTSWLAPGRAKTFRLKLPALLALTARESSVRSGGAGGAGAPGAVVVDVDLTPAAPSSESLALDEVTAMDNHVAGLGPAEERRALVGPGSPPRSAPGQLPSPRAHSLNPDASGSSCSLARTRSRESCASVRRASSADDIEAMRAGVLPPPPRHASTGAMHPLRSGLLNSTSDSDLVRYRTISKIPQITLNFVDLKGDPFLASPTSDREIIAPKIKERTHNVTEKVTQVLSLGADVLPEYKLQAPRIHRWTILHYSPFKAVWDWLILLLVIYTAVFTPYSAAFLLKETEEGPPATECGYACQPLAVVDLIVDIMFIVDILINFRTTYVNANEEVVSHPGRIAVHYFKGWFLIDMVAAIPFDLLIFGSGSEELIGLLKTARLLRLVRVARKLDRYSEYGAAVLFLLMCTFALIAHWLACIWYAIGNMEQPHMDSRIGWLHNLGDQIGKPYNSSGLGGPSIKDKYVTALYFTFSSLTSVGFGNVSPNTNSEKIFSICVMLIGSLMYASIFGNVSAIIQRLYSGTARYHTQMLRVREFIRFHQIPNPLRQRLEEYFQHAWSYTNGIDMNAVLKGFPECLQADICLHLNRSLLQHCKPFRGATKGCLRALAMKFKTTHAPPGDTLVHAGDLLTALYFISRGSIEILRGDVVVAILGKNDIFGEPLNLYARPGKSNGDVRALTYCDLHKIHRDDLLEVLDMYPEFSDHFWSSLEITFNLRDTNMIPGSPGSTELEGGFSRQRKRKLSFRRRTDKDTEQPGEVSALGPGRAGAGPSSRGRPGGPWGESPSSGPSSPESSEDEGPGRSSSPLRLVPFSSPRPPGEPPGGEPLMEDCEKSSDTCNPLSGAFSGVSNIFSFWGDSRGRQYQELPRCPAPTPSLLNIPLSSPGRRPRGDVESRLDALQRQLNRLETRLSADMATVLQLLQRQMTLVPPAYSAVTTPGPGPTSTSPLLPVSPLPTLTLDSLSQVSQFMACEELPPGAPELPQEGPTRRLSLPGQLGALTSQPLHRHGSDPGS
Sequence of Luciferin 4-monooxygenase (Photinus pyralis) (P08659 whole entry, looked up): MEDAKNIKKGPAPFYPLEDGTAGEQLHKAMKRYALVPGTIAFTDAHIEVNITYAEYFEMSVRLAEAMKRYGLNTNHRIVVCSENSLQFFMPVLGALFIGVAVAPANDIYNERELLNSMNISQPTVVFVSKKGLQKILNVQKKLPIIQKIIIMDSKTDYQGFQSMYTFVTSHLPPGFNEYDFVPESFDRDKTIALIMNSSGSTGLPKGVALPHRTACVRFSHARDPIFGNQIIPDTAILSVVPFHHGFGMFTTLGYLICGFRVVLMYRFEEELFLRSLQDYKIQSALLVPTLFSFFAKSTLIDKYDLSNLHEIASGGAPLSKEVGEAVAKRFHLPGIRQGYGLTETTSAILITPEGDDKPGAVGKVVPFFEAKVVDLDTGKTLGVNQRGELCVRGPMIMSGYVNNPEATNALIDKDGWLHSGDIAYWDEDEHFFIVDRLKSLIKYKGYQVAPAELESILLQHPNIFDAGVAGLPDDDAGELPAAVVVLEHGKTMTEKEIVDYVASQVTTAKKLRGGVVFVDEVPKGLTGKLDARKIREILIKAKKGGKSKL
Sequence of Retinoic acid receptor RXR-alpha (Homo sapiens) (P19793 whole entry, looked up): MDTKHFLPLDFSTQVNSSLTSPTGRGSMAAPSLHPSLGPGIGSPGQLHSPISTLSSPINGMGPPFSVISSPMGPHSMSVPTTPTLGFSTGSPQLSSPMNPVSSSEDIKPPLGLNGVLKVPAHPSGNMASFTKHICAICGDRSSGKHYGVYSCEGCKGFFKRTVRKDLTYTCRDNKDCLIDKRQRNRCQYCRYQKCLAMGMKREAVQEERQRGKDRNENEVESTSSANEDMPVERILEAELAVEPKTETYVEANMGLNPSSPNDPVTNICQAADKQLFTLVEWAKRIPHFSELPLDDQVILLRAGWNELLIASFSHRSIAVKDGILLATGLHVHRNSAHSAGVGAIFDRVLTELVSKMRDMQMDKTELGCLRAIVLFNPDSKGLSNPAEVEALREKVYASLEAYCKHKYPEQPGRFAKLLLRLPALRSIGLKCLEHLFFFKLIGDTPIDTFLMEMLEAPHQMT
Sequence of Thyroid hormone receptor beta (Homo sapiens) (P10828 whole entry, looked up): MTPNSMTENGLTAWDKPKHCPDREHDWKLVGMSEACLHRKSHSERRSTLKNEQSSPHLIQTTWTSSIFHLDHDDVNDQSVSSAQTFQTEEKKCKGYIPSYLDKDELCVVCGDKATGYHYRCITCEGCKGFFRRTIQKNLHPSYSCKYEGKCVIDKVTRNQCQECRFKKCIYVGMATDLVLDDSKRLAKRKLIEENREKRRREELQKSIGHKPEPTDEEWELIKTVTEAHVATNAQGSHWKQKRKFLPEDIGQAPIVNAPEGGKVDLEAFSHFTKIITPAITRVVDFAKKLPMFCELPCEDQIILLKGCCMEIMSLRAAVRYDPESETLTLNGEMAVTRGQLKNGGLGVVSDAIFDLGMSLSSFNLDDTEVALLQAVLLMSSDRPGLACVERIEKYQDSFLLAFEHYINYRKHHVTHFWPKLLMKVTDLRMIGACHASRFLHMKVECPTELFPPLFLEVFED

IC(I)I
max response [1]: 19.8% | outcome [2]: inactive | max response [3]: -9.02% and 2.26% | max response [4]: 21.1% (inactive) and -13.8% (inactive) | activity change % (negative = inhibition) [5]: 1.7% (inactive) and 9.81% (inactive) | Potency [6]: inactive | Potency [7]: inactive

CC[C@@H](C)CCCCC(=O)N[C@@H](CCNCS(=O)(=O)O)C(=O)N[C@H](C(=O)N[C@@H](CCNCS(=O)(=O)O)C(=O)N[C@H]1CCNC(=O)[C@H]([C@@H](C)O)NC(=O)[C@H](CCNCS(=O)(=O)O)NC(=O)[C@H](CCNCS(=O)(=O)O)NC(=O)[C@H](CC(C)C)NC(=O)[C@@H](CC(C)C)NC(=O)[C@H](CCNCS(=O)(=O)O)NC1=O)[C@@H](C)O (X3-[Dab(CH2SO3H)]T[Dab(CH2SO3H)][Dab][Dab(CH2SO3H)][dL]L[Dab(CH2SO3H)][Dab(CH2SO3H)]T; lactam 4-C)
Potency [6]: inactive

C=C1CC[C@@H]2[C@](C)(CO)[C@H](O)CC[C@@]2(C)[C@@H]1C/C=C1/C(=O)OC[C@H]1O
Potency [6]: inactive

Nc1ccn([C@H]2CS[C@@H](CO)O2)c(=O)n1
outcome [8]: inactive | outcome [9]: inactive | max response [1]: 1% | outcome [2]: inactive | max response [3]: -4.12% | max response [4]: 12.8% (inactive) | activity change % (negative = inhibition) [5]: 10.8% (inactive) | Potency [6]: inactive

O=S(=O)(O)O
max response [1]: -13.7% and 0.0864% | outcome [2]: inactive | max response [3]: -14.3% and 12.6% | max response [4]: -0.45% (inactive) and -13.7% (inactive) | activity change % (negative = inhibition) [5]: 16% (inactive) and -10.1% (inactive) | Potency [6]: inactive | Potency [10]: inactive | Potency [7]: inactive

CCC1OC(=O)C[C@@H](O)[C@H](C)[C@@H](O[C@@H]2O[C@H](C)C[C@H](N(C)C)[C@H]2O)[C@@H](CC=O)C[C@@H](C)C(=O)/C=C/[C@]2(C)OC2C1C (stereo partly specified)
Potency [6]: inactive

CO[C@@H]1[C@@H](O[C@@H]2O[C@H](C)[C@@H](O[C@H]3C[C@@](C)(O)[C@@H](O)[C@H](C)O3)[C@H](N(C)C)[C@H]2O)[C@@H](CC=O)C[C@@H](C)[C@@H](O[C@@H]2CC[C@H](N(C)C)[C@@H](C)O2)/C=C/C=C/C[C@@H](C)OC(=O)C[C@H]1O
Potency [6]: inactive

CCOC(=O)O[C@]1(C(=O)COC(=O)CC)CC[C@H]2[C@@H]3CCC4=CC(=O)C=C[C@]4(C)[C@H]3[C@@H](O)C[C@@]21C
Potency [6]: inactive

CC1(C)O[C@@H]2C[C@H]3[C@@H]4CCC5=CC(=O)C=C[C@]5(C)[C@H]4[C@@H](O)C[C@]3(C)[C@]2(C(=O)CO)O1
Potency [6]: inactive

OCC(S)CS (stereo unspecified)
Potency [6]: inactive

CC1=C(/C=C/C(C)=C/C=C/C(C)=C/CO)C(C)(C)CCC1
outcome [8]: inactive | outcome [9]: inactive | outcome [2]: inactive | max response [3]: 23.5% and 17% | max response [4]: -17.7% (inactive) and -18.6% (inactive) | activity change % (negative = inhibition) [5]: 7.96% (inactive) and 4.62% (inactive) | Potency [10]: inactive | Potency [7]: inactive

CC(O)CO (stereo unspecified)
outcome [8]: inactive | outcome [9]: inactive | max response [1]: -9.84% and -15.2% | outcome [2]: inactive | max response [3]: -2.37% and -5.47% | max response [4]: 9.68% (inactive) and 0.556% (inactive) | activity change % (negative = inhibition) [5]: 11.6% (inactive) and -10.9% (inactive) | Potency [6]: inactive | Potency [10]: inactive | Potency [7]: inactive

CCCCCCCC(=O)O
outcome [8]: inactive | outcome [9]: inactive | max response [1]: 23.4% and -6.86% | outcome [2]: inactive | max response [3]: -6.98% and -8.84% | max response [4]: 18.1% (inactive) and 2.05% (inactive) | activity change % (negative = inhibition) [5]: 8.96% (inactive) and 0.409% (inactive) | Potency [6]: inactive | Potency [10]: inactive | Potency [7]: inactive

CC1(C)C(C=C(Cl)Cl)C1C(=O)OCc1cccc(Oc2ccccc2)c1 (stereo unspecified)
outcome [8]: inactive | max response [3]: -5.2% [middle of 4 runs] | max response [4]: -8.16% (inactive) [middle of 4 runs] | activity change % (negative = inhibition) [5]: 3.43% (inactive) [middle of 4 runs] | Potency [6]: inactive | Potency [7]: inactive

O=C(O)CCC(=O)C(=O)O
outcome [8]: inactive | outcome [9]: inactive | max response [1]: -2.92% | outcome [2]: inactive | max response [3]: -14.3% | max response [4]: 8.74% (inactive) | activity change % (negative = inhibition) [5]: 1.53% (inactive) | Potency [6]: inactive | Potency [10]: inactive | Potency [7]: inactive

O=C(O)C1CCCN1 (stereo unspecified)
Potency [6]: inactive

Cc1cc(CC(C)CC(C)(C)C)n(O)c(=O)c1 (stereo unspecified) (tested in a mixture with another compound)
Potency [6]: inactive

OCCO[C@@H]1[C@@H](O)[C@H](O)[C@@H](CO)O[C@@H]1O
Potency [6]: inactive

C[C@]12O[C@H](C[C@]1(O)CO)n1c3ccccc3c3c4c(c5c6ccccc6n2c5c31)CNC4=O
Potency [6]: inactive | Potency [10]: inactive | Potency [7]: 10.2 µM (active)

CC(C)(C)C1(O)CCN2CC3c4ccccc4CCc4cccc(c43)C2C1 (stereo unspecified)
Potency [6]: 2.82 µM (active)

CC[C@@]1(O)C(=O)OCc2c1cc1n(c2=O)Cc2cc3c([N+](=O)[O-])cccc3nc2-1
Potency [6]: inactive | Potency [10]: inactive

O=C(O)c1cc(O)c2c(c1)[O][Bi][O]2
Potency [6]: inactive | Potency [10]: inactive | Potency [7]: inactive

O=C1C(=O)c2ncccc2-c2cccnc21
Potency [6]: inactive | Potency [10]: inactive

Nc1c(Br)cc(Br)cc1CNC1CCC(O)CC1 (stereo unspecified)
Potency [6]: inactive | Potency [10]: inactive | Potency [7]: inactive

CCCCCCOc1ccc(C(=N)N(CCCC)CCCC)c2ccccc12
Potency [6]: 2.24 µM (active) | Potency [10]: inactive | Potency [7]: 16.1 µM (active)

CCCCC(=O)O[C@]1(C(=O)CO)[C@H](C)C[C@H]2[C@@H]3CCC4=CC(=O)C=C[C@]4(C)[C@@]3(F)[C@@H](O)C[C@@]21C
Potency [6]: inactive | Potency [10]: inactive | Potency [7]: inactive

C[C@@H]1[C@H](O)[C@@H](C)/C=C/C=C\C=C\C=C\C=C\C=C\C=C\[C@H](O[C@@H]2O[C@H](C)[C@@H](O)[C@H](N)[C@@H]2O)C[C@@H]2O[C@](O)(C[C@@H](O)C[C@@H](O)[C@H](O)CC[C@@H](O)C[C@@H](O)CC(=O)O[C@H]1C)C[C@H](O)[C@H]2C(=O)O (stereo in doubt)
Potency [6]: inactive

NC(=O)c1ncn(C2OC(CO)C(O)C2O)n1 (stereo unspecified)
Potency [6]: inactive | Potency [10]: inactive | Potency [7]: inactive
